Hits are enriched below; roughly 19% of the tested compounds scored in any of these assays.
TDP1 cell noCPT = qHTS for Inhibitors of human tyrosyl-DNA phosphodiesterase 1 (TDP1): qHTS in cells in absence of CPT; DT40 Tdp1-/- hTDP1 cells, no CPT, ATP luminescence, 48 h; AID 686978, 2013; Potency, µM (doses to about 46.2 µM), most hits filed as inhibitors; 420,000 compounds, 15% hits; further: nearly all actives have a fitted effect of over 55% in size
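A cellular qHTS used chicken DT40 cells lacking endogenous Tdp1 but carrying stably transfected human TDP1. Compounds were applied without camptothecin, and cell growth kinetics were judged by ATP-dependent luminescence after ≥48 hr.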
KB-3-1 tox = kills parental KB-3-1 adenocarcinoma cells. KB-3-1 viability, CellTiter-Glo ATP luminescence, 72 h. 400,000 compounds, 1.4% hits. Potency, µM (highest dose often 46.1 µM), usual class: cytotoxic; further: nearly all actives have a fitted effect of over 60% in size
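KB-3-1 parental drug-naive adenocarcinoma cells in DMEM/10% FBS, incubated 72 h at 37 C with pin-transferred compounds across a concentration series. Viability by CellTiter-Glo luminescence; concentration-response curves fitted after normalization.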
DT40 TDP1 CPT = growth inhibition of DT40 Tdp1-/-;hTDP1 cells with camptothecin (screen for TDP1 inhibitors). 420,000 compounds, 12% hits. chicken DT40 Tdp1-/-;hTDP1 cells + 20 nM CPT, ATP luminescence, 48 h. Potency, µM (doses to about 46.2 µM), most hits filed as inhibitors; further: nearly all actives have a fitted effect of over 55% in size
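Chicken DT40 Tdp1-/- cells complemented with human TDP1, 400 cells/well, exposed to compounds plus 20 nM camptothecin for at least 48 h at 37 C; viability read as ATP content by CellTiter-Glo luminescence.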
HT1080NT lethal = kills 2HG-producing HT-1080-NT fibrosarcoma cells. Potency, µM (titrated, usually from 46.1 µM), actives largely listed as cytotoxic. AID 686970. HT-1080-NT fibrosarcoma viability, CellTiter-Glo ATP luminescence, 48 h. 360,000 compounds, 1.6% hits;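 further: NT is the 2HG producing partner of a matched IDH1 knockdown line; nearly all actives have a fitted effect of over 55% in size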
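A 48-hour cytotoxicity screen used HT-1080-NT cells plated 2 hours before compound delivery. ATP-based CellTiter-Glo luminescence measured viability, normalized to DMSO and no-cell controls.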
KB-V1 cytotox = KB-V1 MDR subline cytotoxicity | Potency, µM (titrated, usually from 46.1 µM), usual class: cytotoxic | 400,000 compounds, 3.4% hits | KB-V1 MDR cells viability, CellTiter-Glo, 72 h | AID 1347076; further: nearly all actives have a fitted effect of over 60% in size
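Compound-treated KB-V1 multidrug-resistant cells, 72 h, 37 degrees C; viability by CellTiter-Glo. Fitted qHTS curves give the values.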
HT1080 IDH1KD tx = kills HT-1080 cells with IDH1 knockdown. HT-1080 IDH1 knockdown viability, ATP luminescence, 48 h. 360,000 compounds, 2% hits. Potency, µM (doses to about 46.1 µM), actives largely listed as cytotoxic. AID 686971
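Using the IDH1-knockdown HT-1080 line run in the same batch and compound series as the NT line, viability after 48 h at 37 °C was determined by CellTiter-Glo luminescence and expressed as % activity.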
Each line names hits and unclear results; the compound was inactive in the other large screens. The call rests on the fitted dose curve; in most records, active means well fitted curve in the direction sought with a large enough effect; inconclusive means small, poorly fitted or top-dose-only effect, or another doubt; inactive means no such curve, though single readings can be large; an effect the other way counts as inactive or inconclusive.

Cc1cccc(C)c1NC(=O)/C(=C/c1ccco1)c1ccccc1	TDP1 cell noCPT 13µM, DT40 TDP1 CPT 18.4µM, KB-V1 cytotox inconclusive
O=C(Cn1cnc([N+](=O)[O-])n1)N/N=C/c1cccc(Cl)c1	none
Cc1cc(C)cc(NC(=O)c2cc(C)n(Cc3cccs3)c2C)c1	TDP1 cell noCPT 18µM, DT40 TDP1 CPT 29µM, HT1080NT lethal inconclusive, HT1080 IDH1KD tx inconclusive
CC(C)(C)c1ccc(CSc2nc(N)cc(=O)[nH]2)cc1	TDP1 cell noCPT 18µM, DT40 TDP1 CPT 23µM, HT1080NT lethal inconclusive, HT1080 IDH1KD tx inconclusive
Cc1cc(C(=O)Nc2ccc(Cl)cc2)c(C)n1Cc1cccs1	TDP1 cell noCPT 8.2µM, DT40 TDP1 CPT inconclusive, HT1080 IDH1KD tx inconclusive
NC(=NCCc1ccccc1)NS(=O)(=O)c1ccc(F)cc1	TDP1 cell noCPT inconclusive, KB-V1 cytotox 16.4µM
Fc1cccc(CCN2CCNC[C@H]2Cc2cccc3ccccc23)c1	TDP1 cell noCPT inconclusive, DT40 TDP1 CPT inconclusive
Cc1sc2ncnc(SCC(=O)Nc3nc(-c4ccc(F)c(F)c4)cs3)c2c1C	TDP1 cell noCPT 20.6µM
CCc1nc2ccc(C(=O)N(C)Cc3ccccc3)cn2c1N(C)Cc1ccc(OC)cc1	TDP1 cell noCPT 12µM, DT40 TDP1 CPT 12µM, HT1080NT lethal inconclusive, KB-V1 cytotox inconclusive
COC(=O)c1sc(-c2ccc(C(C)(C)C)cc2)cc1NC(=O)COCC(=O)O	TDP1 cell noCPT inconclusive, HT1080NT lethal 16µM, HT1080 IDH1KD tx 21µM
Cc1ccc(CS(=O)(=O)CCC(=O)NCCCN2CCCC2=O)cc1	none
CCC(C)c1ccc(NC(=S)Nc2ccc(OC)c(OC)c2)cc1 (configuration not stated)	TDP1 cell noCPT inconclusive, DT40 TDP1 CPT inconclusive
CC(=O)N1N=C(c2ccc3nccnc3c2)CC1c1ccccc1 (configuration not stated)	none
C/C(=N\NC(=O)c1ccccc1O)c1ccc(NC(=O)Cc2ccccc2)cc1	KB-3-1 tox inconclusive, KB-V1 cytotox 16.4µM
c1ccc(-n2nnnc2SCc2cccc(CSc3nnnn3-c3ccccc3)n2)cc1	TDP1 cell noCPT 13µM, DT40 TDP1 CPT inconclusive, KB-V1 cytotox inconclusive
Cc1cc(C)c(NC(=O)Nc2ccccc2)c(C)n1	KB-V1 cytotox inconclusive
Clc1ccc(-n2nnnc2SCc2c(-c3ccccc3)nc3sccn23)cc1	TDP1 cell noCPT 13µM, DT40 TDP1 CPT inconclusive, HT1080NT lethal inconclusive, KB-V1 cytotox inconclusive, HT1080 IDH1KD tx inconclusive
Cc1ccc(S(=O)(=O)Nc2ccc(SC(F)F)cc2)c(C)c1	TDP1 cell noCPT inconclusive, DT40 TDP1 CPT inconclusive, KB-V1 cytotox 16µM
CC(C)c1ccc(NCCC(=O)c2cccs2)cc1	TDP1 cell noCPT 5.2µM, DT40 TDP1 CPT 5.2µM
OC(COCc1ccc(Cl)cc1)CN1CCCCC1 (configuration not stated)	KB-V1 cytotox inconclusive
Fc1ccc(NC(=S)Nc2ccc(Br)cc2)cc1	TDP1 cell noCPT 9.2µM, KB-3-1 tox inconclusive, DT40 TDP1 CPT 8.2µM, HT1080NT lethal inconclusive, HT1080 IDH1KD tx inconclusive
O=C(Nc1ccc(Cl)cc1)c1cccc(N2C(=O)C3C4CCC(C4)C3C2=O)c1 (configuration not stated)	TDP1 cell noCPT 15µM, KB-3-1 tox inconclusive, DT40 TDP1 CPT inconclusive, KB-V1 cytotox 8.2µM
O=C(O)c1cccc(Nc2nc(-c3cccnc3)nc3ccccc23)c1	TDP1 cell noCPT inconclusive, KB-3-1 tox inconclusive, DT40 TDP1 CPT inconclusive
CCOc1ccc(S(=O)(=O)Nc2ccc3c(c2)n(C)c(=O)n3C)cc1	TDP1 cell noCPT 7.3µM, KB-3-1 tox inconclusive, DT40 TDP1 CPT inconclusive, HT1080NT lethal inconclusive, KB-V1 cytotox 15µM
O=C(CC(c1cccs1)S(=O)(=O)c1ccccc1)c1ccc(F)cc1 (configuration not stated)	HT1080NT lethal inconclusive
CC(C)C(c1nnnn1Cc1cccs1)N1CCN(c2ccccc2)CC1 (configuration not stated)	TDP1 cell noCPT inconclusive, DT40 TDP1 CPT inconclusive, KB-V1 cytotox inconclusive
